PubChem BioAssay (NCATS)
Where “and” joins values, the source holds several entries; their conditions need not be identical. Equal entries are not always repeated. Records with an inconclusive call do not appear. Calls of active or inactive are those of the source. Unless noted, calls follow the shape of the dose curve; as a rule, active = well fitted curve in the direction sought with a large enough effect; inconclusive = small, poorly fitted or top-dose-only effect, or another doubt; inactive = no such curve, though single readings can be large; an effect the other way counts as inactive or inconclusive.

Key:
[1] = Cell Viability - NIH 3T3 (AID 541); conditions: NIH 3T3 cell viability, qHTS; activity change, negative = cytotoxicity: at 92.2 µM (top of the series);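 also: plate controls were DMSO alone for no effect and tamoxifen positive control for full effect; nearly all actives have a fitted effect of over 25% in size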
Outline: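 AC50 values reflect concentration-dependent loss of intracellular ATP in NIH 3T3 cells after 40 hr treatment in complete culture medium, quantified by luciferase-based luminescence.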

[2] = Cell Viability - Renal Proximal Tubule (AID 545); conditions: renal proximal tubule cells viability, primary cells of rat origin; activity change, negative = cytotoxicity: at 91.7 µM (top of the series); also: nearly all actives have a fitted effect of over 40% in size; also: potency is read from the fitted curve at half-maximal effect;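 as to activity change, negative = cytotoxicity: 0% = DMSO only and -100% = 100 µM tamoxifen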
Outline: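 Rat renal proximal tubule primary cells, 1000/well, exposed to compounds for 40 hr at 37 °C in complete medium; cellular ATP read by CellTiter-Glo luminescence. AC50 from concentration-response fitted with standard Hill equation.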

[3] = Cell Viability - LYMP2-003 (AID 965);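 also: cells exposed to compounds for 24 h before reading; 0% = DMSO only and full effect = 92 µM tetraoctylammonium bromide; nearly all actives have a fitted effect of over 50% in size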
Outline: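 Human lymphoblastoid LYMP2-003 cells, 2500/well, exposed to compounds for 24 h at 37 C in complete medium. Viability read as intracellular ATP by CellTiter-Glo luminescence; AC50 from Hill-equation fits of qHTS concentration-response data.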

[4] = Cell Viability - LYMP2-021 (AID 974);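 also: compound exposure lasts 24 hours at 37 °C; nearly all actives have a fitted effect of over 55% in size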; also: potency is read from the fitted curve at half-maximal effect
Outline: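 Concentration-response cytotoxicity in a human lymphoblastoid line: 24 hr treatment at 37 C in complete culture medium, tetraoctylammonium bromide as positive control, luminescent ATP quantitation as viability measure.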

[5] = Cell Viability - LYMP2-012 (AID 982);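 also: cellular ATP by luciferase luminescence where a drop means cytotoxicity; cells exposed to compound for one day before reading; nearly all actives have a fitted effect of over 55% in size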; also: potency is read from the fitted curve at half-maximal effect;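 as to activity change, negative = cytotoxicity: 0% = DMSO only and full loss = 92 µM tetraoctylammonium bromide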
[6] = target: Glucocorticoid receptor (Homo sapiens) (UniProt P04150); assay: qHTS assay for small molecule antagonists of glucocorticoid receptor signaling (AID 588533; active = well fitted inhibition curve with a large enough effect in the signal ratio, with a control signal flat, not every such curve was filed as active; the % refers to the signal ratio; also: % is scaled to controls: 0 for no effect and ±100 for the full control effect)
Outline: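 Antagonist-mode qHTS: compound titrations added to GRE-bla HeLa cells, then dexamethasone 2 nM final; 18 h, 37 C. CCF4 FRET fluorescence normalized to dexamethasone and DMSO; IC50 from Hill fit.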

[7] = qHTS assay for small molecule antagonists of peroxisome proliferator-activated receptor delta signaling (AID 588535); conditions: HEK293T PPARd-UAS-bla, beta-lactamase FRET ratio, 18 h; 460 nm channel;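 also: cells co-treated with a PPAR-delta agonist as stimulator during compound exposure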
Outline: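 Cells were seeded at 4000 per well in assay medium containing 2% charcoal/dextran FBS and held 5 hrs at 37 C. Compounds were then added for 18 hrs. CCF4 substrate was applied for 2 hrs at room temperature before fluorescence reading.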

[8] = target: Peroxisome proliferator-activated receptor gamma (Homo sapiens) (UniProt P37231); assay: qHTS assay for small molecule agonists of peroxisome proliferator-activated receptor gamma signaling (AID 588536; active = well fitted curve in the direction sought with a large enough effect in the signal ratio, with a control signal flat, not every such curve was filed as active; the % refers to the signal ratio;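 also: 0% = DMSO basal wells and 100% = rosiglitazone at 2 µM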)
Outline: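 Test agents, titrated, stimulated HEK293 UAS-bla cells overnight (16 h, 37 C). Substrate CCF4 was then added for two hours at room temperature before fluorescence reading.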

[9] = target: Vitamin D3 receptor (Homo sapiens) (UniProt P11473); assay: qHTS assay for small molecule antagonists of vitamin D receptor signaling (AID 588541; calls by dose curve;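 also: receptor activated by calcitriol during compound treatment; % is scaled to controls: 0 for no effect and ±100 for the full control effect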)
Outline: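 VDR-UAS-bla HEK293T cells in 2% charcoal-stripped FBS were stimulated with 1-alpha,25-dihydroxyvitamin D3 (3 nM final) plus compound for 16 h at 37 C. The beta-lactamase CCF4 readout was normalized to 50 nM agonist and DMSO, and Hill fits gave IC50.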

[10] = qHTS assay for small molecule agonists of the antioxidant response element (ARE) signaling pathway (AID 651741; active = well fitted activation curve with a large enough effect in the signal ratio; the % refers to the signal ratio; also: potency is read from the fitted curve at half-maximal effect; as to activation: % of control where 0% means no effect)
Outline: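 HepG2 ARE-bla cells plated at 2,000 cells/well and incubated 5 h at 37 C/5% CO2 received 23 nL compound in DMSO. After 16 h at 37 C, LiveBLAzer B/G FRET substrate was applied for 2 h at room temperature and fluorescence read.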

[11] = target: Tumor necrosis factor (Homo sapiens) (UniProt P01375); assay: qHTS assay to identify small molecules that stimulate Tumor Necrosis Factor-alpha (TNF-alpha) secretion (AID 651757; active = well fitted curve in the direction sought with a large enough effect in the signal ratio; the % refers to the signal ratio; also: 0% is about no effect)
Outline: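 Secreted TNF-alpha from compound-treated THP-1 cells (17 hrs, 37 C) was quantified with a homogeneous time-resolved fluorescence antibody assay.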

[12] = qHTS assay for small molecule agonists of the antioxidant response element (ARE) signaling pathway measured by Nrf2-dependant transcriptional activity - cell viability counter screen (AID 720653; active = well fitted curve in the direction sought with a large enough effect in the repeat runs; an effect the other way counts as inactive or inconclusive; also: % is scaled to controls: 0 for no effect and ±100 for the full control effect); conditions: ARE-bla HepG2 viability, CellTiter-Glo ATP luminescence, 16 h; max response: stronger effect = lower value
Outline: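 ARE-bla HepG2 cells treated with compounds for 16 h at 37C; this counter screen measures viability as intracellular ATP by CellTiter-Glo luminescence after 30 min at room temperature.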

[13] = target: Estrogen receptor (Homo sapiens) (UniProt P03372); assay: qHTS assay for small molecule antagonists of estrogen receptor alpha signaling (AID 588513; active = well fitted curve in the direction sought with a large enough effect in the signal ratio, with a control signal flat, not every such curve was filed as active; the % refers to the signal ratio; also: % is scaled to controls: 0 for no effect and ±100 for the full control effect)
Outline: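 ER-alpha-UAS-bla GripTite HEK 293 cells in 2% charcoal/dextran-treated FBS medium; compounds titrated (1:2, duplicate), then stimulated with 0.5 nM 17-beta-estradiol for 18 h at 37C. CCF4 beta-lactamase fluorescence; Hill-fit IC50 and efficacy.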

[14] = target: Estrogen receptor (Homo sapiens) (UniProt P03372); assay: qHTS assay for small molecule agonists of estrogen receptor alpha signaling (AID 588514; calls by dose curve;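 also: 0% = vehicle only and 100% = reference agonist; nearly all actives have a fitted effect of over 70% in size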)
Outline: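 Reporter-gene assay. […] controls beta-lactamase in HEK 293 GripTite cells; after 18 hrs with compound, CCF4 substrate is added for 2 hrs and fluorescence is read.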

[15] = target: Mitogen-activated protein kinase 10 (Mus musculus) (UniProt Q61831); assay: JNK3 AlphaScreen Assay (AID 530; active = well fitted curve in either direction with a large enough effect, not every such curve was filed as active)
Outline: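 qHTS format: compounds tested as titrations against IL-1beta/TNF-alpha-activated HepG2 lysate JNK3 with biotin-GST-cJun substrate and 10 uM ATP at room temperature. Loss of anti-phospho-cJun AlphaScreen signal indicates inhibition.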

[16] = Cell Viability - N2a (AID 540); conditions: N2a mouse neuroblastoma cell viability; activity change, negative = cytotoxicity: at 92.2 µM (top of the series); also: nearly all actives have a fitted effect of over 45% in size; also: potency is read from the fitted curve at half-maximal effect;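 as to activity change, negative = cytotoxicity: plate controls were DMSO alone for no effect and tamoxifen control for full effect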
Outline: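 First, 1500 N2a cells per well incubate 5 hr at 37 °C; next, compounds are added and incubated 40 hr at 37 °C; finally CellTiter-Glo is added and luminescence read after 20 min, with AC50 derived by Hill modeling.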

[17] = target: Retinoic acid receptor RXR-alpha (Homo sapiens) (UniProt P19793); assay: qHTS assay for small molecule agonists of retinoid X receptor alpha signaling (AID 588544; calls by dose curve;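 also: 0% = DMSO basal wells and 100% = reference agonist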)
[18] = target: Bile acid receptor (Homo sapiens) (UniProt Q96RI1); assay: qHTS assay for small molecule antagonists of farnesoid X receptor signaling (AID 588526; calls by dose curve; also: % is scaled to controls: 0 for no effect and ±100 for the full control effect)
Outline: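 Antagonist mode: titrated compounds tested against chenodeoxycholic acid stimulation (normalized to 50 uM CDCA and DMSO) in GeneBLAzer HEK293T cells for 16 h. Beta-lactamase read by CCF4 fluorescence; IC50 from Hill fits.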

[19] = target: Peroxisome proliferator-activated receptor gamma (Homo sapiens) (UniProt P37231); assay: qHTS assay for small molecule antagonists of peroxisome proliferator-activated receptor gamma signaling (AID 588537; active = well fitted inhibition curve with a large enough effect in the signal ratio, with a control signal flat, not every such curve was filed as active; the % refers to the signal ratio;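 also: reporter cells co-stimulated with 50 nM rosiglitazone agonist during compound treatment; % of control where 0% means no effect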)
Outline: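 Step one: plate 3000 HEK293 UAS-bla cells per well in medium with 1% stripped serum and hold 6-6.5 h at 37 C. Step two: add compound and 50 nM agonist for 16 h. Step three: CCF4 loading, fluorescence read.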

[20] = qHTS assay to identify small molecules that stimulate interleukin-8 (IL-8) secretion (AID 651758; active = well fitted activation curve with a large enough effect in the signal ratio; the % refers to the signal ratio; also: potency is read from the fitted curve at half-maximal effect; as to activation: 0% is about no effect)
Outline: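 THP-1 cells (2000/well) exposed to compound 16 h at 37 C; secreted IL-8 then detected by HTRF with cryptate- and XL665-labelled anti-IL-8 antibody pair after 1-3 h at room temperature.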

Sequence of Estrogen receptor (Homo sapiens) (P03372 whole entry, looked up): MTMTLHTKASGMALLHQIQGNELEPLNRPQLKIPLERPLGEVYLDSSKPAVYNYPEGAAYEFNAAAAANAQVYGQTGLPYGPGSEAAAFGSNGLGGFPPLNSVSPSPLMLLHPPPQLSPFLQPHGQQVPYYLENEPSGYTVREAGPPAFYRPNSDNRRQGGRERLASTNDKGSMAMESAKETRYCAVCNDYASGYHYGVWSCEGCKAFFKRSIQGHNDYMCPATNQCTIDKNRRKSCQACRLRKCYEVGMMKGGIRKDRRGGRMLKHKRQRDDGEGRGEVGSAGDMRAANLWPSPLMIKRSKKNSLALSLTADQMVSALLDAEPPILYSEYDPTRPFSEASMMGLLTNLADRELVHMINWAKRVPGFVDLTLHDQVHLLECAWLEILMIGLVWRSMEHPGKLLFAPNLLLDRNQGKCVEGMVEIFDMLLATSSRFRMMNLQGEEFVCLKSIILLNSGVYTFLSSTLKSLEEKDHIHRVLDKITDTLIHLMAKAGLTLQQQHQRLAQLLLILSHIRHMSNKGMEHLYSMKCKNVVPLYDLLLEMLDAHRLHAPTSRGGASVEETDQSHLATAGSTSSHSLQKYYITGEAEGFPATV
Sequence of Retinoic acid receptor RXR-alpha (Homo sapiens) (P19793 whole entry, looked up): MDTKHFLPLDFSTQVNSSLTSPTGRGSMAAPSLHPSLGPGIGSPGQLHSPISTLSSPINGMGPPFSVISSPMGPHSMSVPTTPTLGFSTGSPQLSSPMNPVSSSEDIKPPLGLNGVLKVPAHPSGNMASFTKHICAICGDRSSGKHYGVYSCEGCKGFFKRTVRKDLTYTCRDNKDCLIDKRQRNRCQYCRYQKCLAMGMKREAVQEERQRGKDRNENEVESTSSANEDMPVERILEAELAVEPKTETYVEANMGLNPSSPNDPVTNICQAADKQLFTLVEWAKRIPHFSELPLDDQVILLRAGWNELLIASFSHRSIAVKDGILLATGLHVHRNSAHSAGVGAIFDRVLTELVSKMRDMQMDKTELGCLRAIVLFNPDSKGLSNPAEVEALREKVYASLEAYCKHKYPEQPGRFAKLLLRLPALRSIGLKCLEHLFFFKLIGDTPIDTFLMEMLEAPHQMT
Sequence of Peroxisome proliferator-activated receptor gamma (Homo sapiens) (P37231 whole entry, looked up): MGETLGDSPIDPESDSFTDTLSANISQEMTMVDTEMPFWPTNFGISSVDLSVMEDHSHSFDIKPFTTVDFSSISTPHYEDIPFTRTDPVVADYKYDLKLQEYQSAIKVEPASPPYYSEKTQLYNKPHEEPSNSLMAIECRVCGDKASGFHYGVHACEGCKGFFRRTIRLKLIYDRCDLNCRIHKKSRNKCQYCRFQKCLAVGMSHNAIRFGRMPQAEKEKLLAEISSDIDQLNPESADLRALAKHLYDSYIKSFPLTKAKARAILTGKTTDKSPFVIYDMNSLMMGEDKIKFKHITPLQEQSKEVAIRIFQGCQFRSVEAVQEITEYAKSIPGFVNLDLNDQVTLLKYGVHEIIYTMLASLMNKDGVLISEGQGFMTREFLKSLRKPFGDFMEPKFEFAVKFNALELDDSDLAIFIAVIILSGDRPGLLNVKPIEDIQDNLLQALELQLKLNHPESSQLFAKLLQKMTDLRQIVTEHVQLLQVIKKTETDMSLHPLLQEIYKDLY
Sequence of Bile acid receptor (Homo sapiens) (Q96RI1 whole entry, looked up): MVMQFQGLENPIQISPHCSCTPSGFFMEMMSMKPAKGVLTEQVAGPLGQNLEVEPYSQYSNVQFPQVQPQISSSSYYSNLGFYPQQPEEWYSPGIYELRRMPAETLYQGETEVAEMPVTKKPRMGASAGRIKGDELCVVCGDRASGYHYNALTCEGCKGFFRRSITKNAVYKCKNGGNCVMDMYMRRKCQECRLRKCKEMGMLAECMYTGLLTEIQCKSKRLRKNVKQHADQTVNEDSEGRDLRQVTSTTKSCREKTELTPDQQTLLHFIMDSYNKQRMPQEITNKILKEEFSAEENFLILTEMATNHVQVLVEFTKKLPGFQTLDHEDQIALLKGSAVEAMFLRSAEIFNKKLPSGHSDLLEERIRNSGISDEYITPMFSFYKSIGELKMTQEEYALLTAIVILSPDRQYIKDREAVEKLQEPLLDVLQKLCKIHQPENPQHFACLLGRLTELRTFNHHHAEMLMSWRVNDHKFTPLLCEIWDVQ
Sequence of Tumor necrosis factor (Homo sapiens) (P01375 whole entry, looked up): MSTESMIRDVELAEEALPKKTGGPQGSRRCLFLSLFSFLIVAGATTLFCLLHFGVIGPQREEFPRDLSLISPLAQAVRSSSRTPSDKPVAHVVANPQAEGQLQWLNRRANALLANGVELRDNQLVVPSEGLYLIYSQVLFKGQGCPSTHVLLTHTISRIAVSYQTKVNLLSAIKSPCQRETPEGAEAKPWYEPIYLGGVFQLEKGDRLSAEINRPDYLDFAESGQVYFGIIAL
Sequence of Glucocorticoid receptor (Homo sapiens) (P04150 whole entry, looked up): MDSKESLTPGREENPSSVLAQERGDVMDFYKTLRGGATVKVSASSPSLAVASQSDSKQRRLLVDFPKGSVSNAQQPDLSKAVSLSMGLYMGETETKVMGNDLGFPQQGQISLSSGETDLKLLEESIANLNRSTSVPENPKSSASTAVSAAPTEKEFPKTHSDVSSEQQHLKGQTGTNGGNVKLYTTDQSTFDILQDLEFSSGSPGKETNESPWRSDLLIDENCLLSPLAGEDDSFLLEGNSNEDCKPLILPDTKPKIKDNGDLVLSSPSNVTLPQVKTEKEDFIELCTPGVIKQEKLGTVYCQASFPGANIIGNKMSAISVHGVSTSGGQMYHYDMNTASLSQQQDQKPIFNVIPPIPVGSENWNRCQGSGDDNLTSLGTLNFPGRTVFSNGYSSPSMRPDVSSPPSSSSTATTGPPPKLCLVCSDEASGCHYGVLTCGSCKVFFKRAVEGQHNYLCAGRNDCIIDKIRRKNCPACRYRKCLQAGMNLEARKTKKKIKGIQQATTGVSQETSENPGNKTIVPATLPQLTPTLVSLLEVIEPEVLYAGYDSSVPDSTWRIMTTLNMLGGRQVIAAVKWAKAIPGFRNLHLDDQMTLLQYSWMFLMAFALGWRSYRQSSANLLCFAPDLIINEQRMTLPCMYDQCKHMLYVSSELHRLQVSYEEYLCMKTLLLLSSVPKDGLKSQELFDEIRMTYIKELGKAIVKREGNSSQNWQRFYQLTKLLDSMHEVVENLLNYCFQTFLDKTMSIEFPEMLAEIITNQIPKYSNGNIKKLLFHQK
Sequence of Vitamin D3 receptor (Homo sapiens) (P11473 whole entry, looked up): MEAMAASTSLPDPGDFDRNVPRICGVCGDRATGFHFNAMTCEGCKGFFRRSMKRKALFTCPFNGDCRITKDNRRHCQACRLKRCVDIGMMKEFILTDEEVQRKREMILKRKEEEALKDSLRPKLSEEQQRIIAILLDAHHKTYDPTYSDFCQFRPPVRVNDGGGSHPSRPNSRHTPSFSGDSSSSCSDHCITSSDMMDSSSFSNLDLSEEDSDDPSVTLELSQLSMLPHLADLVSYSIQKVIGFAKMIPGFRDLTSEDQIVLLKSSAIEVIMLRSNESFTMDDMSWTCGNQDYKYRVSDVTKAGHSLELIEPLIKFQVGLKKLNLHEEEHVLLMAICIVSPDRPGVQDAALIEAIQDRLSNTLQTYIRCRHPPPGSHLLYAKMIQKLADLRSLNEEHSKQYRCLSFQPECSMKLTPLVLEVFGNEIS

NC(=O)c1ccc([N+](=O)[O-])cc1
inactive: activity change, negative = cytotoxicity [1] -5.57% | Potency [2] | Potency [3] | Potency [4] | Potency [5] | Potency [6] | outcome [8] | Potency [9] | Potency [10] | Potency [11] | max response [12] 5.8%
16.9%: max response [7]

O=c1[nH]ncc2ccccc12
inactive: Potency [2] | Potency [4] | Potency [5] | outcome [13] | Potency [14] | Potency [6] | outcome [8] | Potency [10] | Potency [11] | max response [12] 2.85%
active: activity change, negative = cytotoxicity [1] -142%

C/C=C1/C(=O)C[C@H]2[C@@H]3CCC4=CC(=O)CC[C@]4(C)[C@H]3CC[C@]12C
inactive: Potency [15] | max response [12] -1.31%
active: activity change, negative = cytotoxicity [1] -151% | Potency [5] 39.8 µM | Potency [10] 3.76 µM

Nc1ccc2c(c1)C(=O)c1ccccc1C2=O
active: Potency [10] 10.6 µM and 48.6 µM
-6.52%: max response [7]
inactive: activity change, negative = cytotoxicity [16] -27.2% | Potency [3] | outcome [13] | Potency [6] | outcome [8] | Potency [17]

CCCCCCCC/C=C\CCCCCCCC(=O)N(CCO)CCO
92.2%: max response [7]
inactive: Potency [15] | Potency [4] | Potency [5] | Potency [14] | Potency [18]

CCCCCCCCC1CO1 (centres undefined)
inactive: activity change, negative = cytotoxicity [1] -9.26% | Potency [4] | Potency [18] | Potency [6] | outcome [8] | Potency [19] | Potency [17] | Potency [11] | max response [12] 14.9%
-10.9%: max response [7]

CN(C)c1ccc(Cc2ccc(N(C)C)cc2)cc1
inactive: activity change, negative = cytotoxicity [1] -18.8% | Potency [3] | Potency [4] | Potency [18] | Potency [6] | outcome [8] | Potency [19] | max response [12] -17.1% and 8.5%
11.4% and 3.82%: max response [7]

C[Si](C)(C)Cl
inactive: activity change, negative = cytotoxicity [1] -21.3% | Potency [3] | Potency [5] | outcome [13] | Potency [14] | Potency [18] | Potency [6] | Potency [11] | max response [12] -8.15%

CC1=C(/C=C/C(C)=C/C=C/C(C)=C/C=O)C(C)(C)CCC1
inactive: Potency [15] | Potency [9] | Potency [11] | max response [12] 2.27%
active: Potency [16] 31.6 µM | Potency [2] 15.8 µM | Potency [4] 50.1 µM | Potency [5] 50.1 µM | Potency [10] 29.8 µM | Potency [20] 0.422 µM

CCCCCCCCOc1ccc(C(=O)O)cc1
inactive: activity change, negative = cytotoxicity [1] -11.5% | Potency [5] | Potency [18] | Potency [6] | Potency [11]
active: Potency [20] 66.8 µM

O=C(Cl)c1ccc([N+](=O)[O-])cc1
inactive: Potency [15] | activity change, negative = cytotoxicity [16] 7.26% | activity change, negative = cytotoxicity [1] -20% | Potency [2] | outcome [13] | Potency [14] | Potency [6] | outcome [8] | Potency [17] | Potency [10] | Potency [11] | Potency [20]
8.99%: max response [7]

C/C=C/C=C/C=O
inactive: Potency [15] | outcome [13] | Potency [14] | Potency [19] | Potency [17] | Potency [11] | max response [12] -19.3%
active: activity change, negative = cytotoxicity [1] -142% | Potency [10] 37.6 µM
13.6%: max response [7]
